This is an account of results in PubChem BioAssay (NCI).

The panel holds about 83,000 compounds, 20% with a hit somewhere; the sample as a whole holds those more often.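 In brief: 96-well plates, 48 h treatment, single concentration, percent growth endpoint.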 Values without a mark were called inactive. The source made the active and inactive calls. Rule for the calls: active = growth percent below 10; inactive = the rest.

Among the test systems are NCI-H23 lung; NCI-H226 lung; NCI-H322M lung; HOP-62 NSCLC; NCI-H460 lung; HOP-92 NSCLC; NCI-H522 lung; A549/ATCC NSCLC; 786-0 renal; COLO 205 colon; DU-145 prostate; K-562 leukemia; MALME-3M melanoma; MDA-MB-231 breast; RXF 393 renal; SF-268 CNS; SF-295 CNS; SF-539 CNS; M14 melanoma.
Holding throughout (experiment): NCI-60 one-dose screen, 48 h (100 = growth as untreated, 0 = no growth, -100 = all killed)
What all share (conditions): 10 µM unless noted

Regarding `COc1cc(-n2nc(C(=O)Nc3ccc(C(=O)O)cc3)nc2-c2ccccc2)cc(OC)c1OC`, the growth in the test on NCI-H23 lung was 97.4%; in the test on NCI-H226 lung, 103%; in the test with NCI-H322M lung, 24.5%; with HOP-62 NSCLC, 85.1%; in the test with NCI-H460 lung, 115%; with HOP-92 NSCLC it was 83.5%. The growth in the test with NCI-H522 lung is 55.9%; in the test with A549/ATCC NSCLC it was 74.7%; with 786-0 renal, 92.1%; in the test with COLO 205 colon it was 104%; in the test with DU-145 prostate, 70.6%; in the test with K-562 leukemia it was 100%. Also, the growth in the test on MALME-3M melanoma is 94.2%; in the test on MDA-MB-231 breast, 99%; in the test with RXF 393 renal, 106%; in the test on SF-268 CNS, 92%; in the test on SF-295 CNS it was 103%; in the test with SF-539 CNS, 106%. For the same compound, the growth with M14 melanoma is 100%.

As for `CCN(CC)CCSc1c2ccc(Cl)cc2nc2ccc(OC)cc12`, the growth is 87.1% with NCI-H23 lung; 100% with NCI-H226 lung; 105% with NCI-H322M lung; 75.9% in the test on HOP-62 NSCLC; 102% in the test with NCI-H460 lung; 82.3% in the test on HOP-92 NSCLC. Besides, the growth is -24.9% (active) in the test on NCI-H522 lung; 74% with A549/ATCC NSCLC; 67.6% in the test with 786-0 renal; 26.8% in the test with COLO 205 colon; -38% (active) in the test with DU-145 prostate; 9.42% (active) in the test on K-562 leukemia. Besides, the growth in the test on MALME-3M melanoma was 101%; with MDA-MB-231 breast, 51.9%; with RXF 393 renal, 116%; in the test with SF-268 CNS it was 96.7%; with SF-295 CNS, 105%; with SF-539 CNS, 99.6%. In addition, in the test on M14 melanoma, the growth was 79%.

Take `Cc1ccc2nc(SCn3nnc4ccccc4c3=O)[nH]c2c1`: the growth with NCI-H23 lung was 100%; in the test on NCI-H226 lung it was 110%; in the test on NCI-H322M lung, 135%; in the test on HOP-62 NSCLC, 88.9%; with NCI-H460 lung it was 99.5%; in the test on HOP-92 NSCLC, 82.8%. Moreover, the growth in the test on NCI-H522 lung was 89.5%; in the test with A549/ATCC NSCLC it was 113%; in the test on 786-0 renal, 107%; in the test with COLO 205 colon it was 75.9%; in the test on DU-145 prostate, 96.5%; in the test with K-562 leukemia, 74.4%. For the same compound, the growth in the test with MALME-3M melanoma is 323%; in the test on MDA-MB-231 breast it was 97.9%; in the test on RXF 393 renal, 117%; in the test on SF-268 CNS, 111%; in the test with SF-295 CNS, 109%; in the test with SF-539 CNS, 86.4%. For the same compound, in the test on M14 melanoma, the growth is 102%.

For the compound `Cc1c(C(=O)NCc2ccccc2)[n+](=O)c2cc(F)ccc2n1[O-]`, the growth with NCI-H23 lung is 90.1%; with NCI-H226 lung it was 103%; in the test with NCI-H322M lung, 117%; with HOP-62 NSCLC, 94.8%; in the test on NCI-H460 lung, 109%; with HOP-92 NSCLC, 64.3%. Besides, the growth was 90.9% with NCI-H522 lung; 109% in the test on A549/ATCC NSCLC; 101% in the test with 786-0 renal; 123% in the test with COLO 205 colon; 99.8% in the test with DU-145 prostate; 214% with K-562 leukemia. Besides, the growth in the test with MALME-3M melanoma was 114%; with MDA-MB-231 breast it was 111%; with RXF 393 renal, 33.1%; with SF-268 CNS, 111%; with SF-295 CNS it was 88.4%; in the test with SF-539 CNS, 103%. The growth in the test with M14 melanoma was 99.5%.

Take `COC(=O)CCCCN=Cc1c(O)c(O)c(C(C)C)c2cc(C)c(-c3c(C)cc4c(C(C)C)c(O)c(O)c(C=NCCCCC(=O)OC)c4c3O)c(O)c12`: the growth with NCI-H23 lung was 15.6%; in the test on NCI-H226 lung, 41.4%; with NCI-H322M lung it was 25.4%; with HOP-62 NSCLC it was 27.3%; in the test on NCI-H460 lung, 5.03% (active); in the test with HOP-92 NSCLC it was -10.1% (active). Besides, the growth is -0.222% (active) in the test on NCI-H522 lung; 21% in the test on A549/ATCC NSCLC; 21.7% in the test on 786-0 renal; 10.2% in the test with COLO 205 colon; 24.3% in the test with DU-145 prostate; 10.3% in the test on K-562 leukemia. Moreover, the growth in the test with MALME-3M melanoma was 42.5%; in the test on MDA-MB-231 breast it was 6.38% (active); in the test on RXF 393 renal, 8.84% (active); in the test with SF-268 CNS it was 24.2%; in the test with SF-295 CNS, 2.79% (active); in the test with SF-539 CNS, 24.2%. The growth in the test with M14 melanoma is 22.9%.

For the compound `COc1ccc(/C=C/C(=O)/C=C/c2cc3ccc(Cl)cc3[nH]c2=O)cc1`, the growth was 81.1% with NCI-H23 lung; 81% in the test on NCI-H226 lung; 97.2% in the test on NCI-H322M lung; 85.3% in the test on HOP-62 NSCLC; 86.7% in the test with NCI-H460 lung; 103% in the test on HOP-92 NSCLC. Moreover, the growth with NCI-H522 lung was 82.3%; in the test on A549/ATCC NSCLC it was 93.1%; in the test on 786-0 renal it was 94.9%; in the test with COLO 205 colon it was 90.5%; in the test with DU-145 prostate, 88.2%; in the test on K-562 leukemia, 53.2%. In addition, the growth is 107% in the test on MALME-3M melanoma; 59.4% in the test with MDA-MB-231 breast; 86.9% with RXF 393 renal; 86.5% with SF-268 CNS; 94.8% in the test on SF-295 CNS; 92% in the test with SF-539 CNS. Further, the growth in the test on M14 melanoma was 86.4%.

For the compound `COc1ccc2c(c1)C=CC(C#N)N2C(=O)c1ccccc1` (stereo unspecified), the growth is 26.4% in the test on NCI-H23 lung; 61.6% in the test with NCI-H226 lung; 53.9% in the test on NCI-H322M lung; 34.6% with HOP-62 NSCLC; 5.09% (active) in the test on NCI-H460 lung; 34% in the test on HOP-92 NSCLC. In addition, the growth in the test on NCI-H522 lung was 1.91% (active); in the test on A549/ATCC NSCLC, 21.2%; in the test on 786-0 renal, 23.4%; in the test on COLO 205 colon it was -43.7% (active); in the test with DU-145 prostate, 3.08% (active); in the test with K-562 leukemia it was 7.66% (active). The growth in the test on MALME-3M melanoma is 66.8%; with MDA-MB-231 breast it was 25.4%; in the test with RXF 393 renal, 30.4%; in the test on SF-268 CNS, 34%; in the test with SF-295 CNS, -1.96% (active); with SF-539 CNS, -21.2% (active). Moreover, the growth in the test with M14 melanoma is 15.9%.

In the case of `CSc1ccccc1C#C/C=C\C#Cc1ccccc1N1CCCC1=O`, the growth with NCI-H23 lung was 53.4%; in the test with NCI-H226 lung, 62.5%; in the test on NCI-H322M lung it was 91.5%; in the test on HOP-62 NSCLC, 60.2%; in the test on NCI-H460 lung, 24.7%; in the test with HOP-92 NSCLC it was 40.7%. Besides, the growth with NCI-H522 lung was 70.5%; in the test with A549/ATCC NSCLC, 63.2%; in the test on 786-0 renal, 71.1%; with COLO 205 colon it was 65.2%; with DU-145 prostate it was 85.7%; in the test on K-562 leukemia it was 14.7%. For the same compound, the growth in the test with MALME-3M melanoma was 50%; in the test on MDA-MB-231 breast it was 51%; in the test on RXF 393 renal, 52.9%; in the test with SF-268 CNS, 56.6%; in the test on SF-295 CNS it was 65.3%; in the test with SF-539 CNS it was 55.1%. For the same compound, in the test on M14 melanoma, the growth is 64.5%.

On to `COc1cccc2nc(Nc3ccc(NC(=O)c4ccc5ncccc5c4)cc3)ccc12`, for which the growth in the test on NCI-H23 lung was 92.8%; in the test on NCI-H226 lung it was 97.5%; in the test with NCI-H322M lung, 81.4%; in the test with HOP-62 NSCLC it was 91.9%; in the test on NCI-H460 lung it was 84.8%; in the test on HOP-92 NSCLC, 111%. Further, the growth with NCI-H522 lung was 99.9%; with A549/ATCC NSCLC it was 78.1%; in the test on 786-0 renal, 42.7%; in the test with COLO 205 colon, 103%; in the test on DU-145 prostate, 89.6%; in the test with K-562 leukemia it was 60.1%. For the same compound, the growth in the test on MALME-3M melanoma is 70.2%; in the test with MDA-MB-231 breast, 68.3%; in the test with RXF 393 renal, 30%; in the test on SF-268 CNS, 82.8%; in the test with SF-295 CNS, 6.41% (active); with SF-539 CNS, 48.1%. For the same compound, in the test with M14 melanoma, the growth was 92.6%.
